The source made the active and inactive calls. A call without a number means that no potency is given here. Calls follow the shape of the dose curve; as a rule, active = well fitted cell-killing curve with a large enough effect; inconclusive = small, poorly fitted or top-dose-only effect, or effect the other way; inactive = flat fitted curve, though single readings scatter.
Potency is read from the fitted curve at half-maximal effect.

This test is described as follows: MultiTox-Fluor Cytotoxicity Assay - LYMP1-003 - Dead Cells (AID 961). Also: nearly all actives have a fitted effect of over 70% in size. Particulars: LYMP1-003 lymphoblastoid cells, dead-cell protease fluorescence; series mostly up to 92.2 µM. An excerpt:
NIH Chemical Genomics Center [NCGC]
NIH Molecular Libraries Screening Centers Network [MLSCN]
National Institutes of Environmental Health Sciences [NIEHS]
National Toxicology Program [NTP]
We have developed a 1536-well cell-based assay for quantitative high throughput screening (qHTS) against a number of cell lines to determine in vitro cytotoxicity of small molecules. This particular assay uses a human lymphoblastoid cell line (LYMP1-003) purchased from Coriell Institute.
NCGC Assay Protocol Summary:
The MultiTox-Fluor Cytotoxicity Assay (Promega) is a homogeneous method to simultaneously measure the relative number of live and dead cells in culture by detecting changes in cell membrane integrity. There are two fluorogenic peptide substrates in the assay reagent. Viable cells are determined when the cell-permeant substrate (GF-AFC) enters the cell and is cleaved by protease from live cells resulting in liberated fluorophore. This live-cell protease activity restricted to viable cells is proportional to cell number. The dead cells are determined by using fluorogenic cell-impermeant peptide substrate (bis-AAF-R110) which cleaved by dead cell proteases leaking from damaged cell membrane.
Using the MultiTox-Fluor Cytotoxicity Assay, the relative number of dead cells was measured in the lymphoblastoid cell line with complete culture medium following compound treatment for 16 hours. The assay was performed in opaque black Kalypsys 1536-well plates. In the screen, tetraoctylammonium bromide was used as positive control. Library compounds were measured for their ability to cause acute toxicity in the cell line, as reflected by an increase in dead cell protease activity, in a concentration-dependent manner. Data were normalized to the controls for basal activity (DMSO only) and 100% stimulation (15 uM tetraoctylammonium bromide). AC50 values were determined from concentration-response data modeled with the standard Hill equation.
qHTS protocol for MultiTox-Fluor Cytotoxicity assay
[Step] [Parameter] [Value] [Description]
1. Reagent; 5 uL; 2500 lymphoblastoid cells/well
2. Time; 5 hr; 37 C incubation
4. Controls; 23 nL; Tetraoctylammonium bromide 6.4pM to 92 uM
5. Time; 16 hr; 37 C incubation
6. Reagent; 5 uL; MuliTox-Fluor Assay reagent
7. Time; 60 min; Room Temperature
8. Detection; dead-cell fluorescence (Ex/Em=485/520); EnVision plate reader
Keywords: cytotoxicity, lymphoblastoid cell line, fluorescence, NTPHTS, NTPHTS_NCGC, NIEHS, EPA, DSSTox, MLSMR, MLSCN, NIH Roadmap, qHTS, NCGC
Turning to `CCCCC(CC)COC(=O)c1ccc(N(C)C)cc1` (centres undefined), the Potency entry is “inactive”. The entry for `OC[C@H]1O[C@@H]2O[C@H]3[C@H](O)[C@@H](O)[C@@H](O[C@H]4[C@H](O)[C@@H](O)[C@@H](O[C@H]5[C@H](O)[C@@H](O)[C@@H](O[C@H]6[C@H](O)[C@@H](O)[C@@H](O[C@H]7[C@H](O)[C@@H](O)[C@@H](O[C@H]8[C@H](O)[C@@H](O)[C@@H](O[C@H]1[C@H](O)[C@H]2O)O[C@@H]8CO)O[C@@H]7CO)O[C@@H]6CO)O[C@@H]5CO)O[C@@H]4CO)O[C@@H]3CO` is “inactive”; for `C/C=C/c1ccc(O)c(OC)c1` it is “inactive”.

Take `CCOc1ccccc1C(N)=O`: the Potency entry is “inactive”. The value for `NCCNc1cccc2ccccc12` was “inactive”. The value for `Oc1c(Cl)cc(Cl)c(Cl)c1Cc1c(O)c(Cl)cc(Cl)c1Cl` was 50.1 µM (active); that for `COc1cc([C@H]2Oc3cc([C@H]4Oc5cc(O)cc(O)c5C(=O)[C@@H]4O)ccc3O[C@@H]2CO)ccc1O` was “inactive”. For `CCCN(CCC)S(=O)(=O)c1ccc(C(=O)O)cc1`, the Potency result is “inactive”. The entry for `NC(=O)c1ccccc1O` is “inactive”.

As for `COc1ccc(C(=O)c2ccccc2)c(O)c1`, the Potency result is “inactive”. Turning to `C=C[C@H]1CN2CC[C@H]1C[C@@H]2[C@@H](O)c1ccnc2ccc(OC)cc12`, the Potency result is “inactive”.

On to `CCOc1ccc(NC(C)=O)cc1`, for which the Potency entry was “inactive”. For the compound `O=C(O)c1ccc(S(=O)(=O)N(Cl)Cl)cc1`, the Potency entry was “inactive”. The value for `COc1ccc(C(Cl)=C(c2ccc(OC)cc2)c2ccc(OC)cc2)cc1` was “inactive”.

Values taken from PubChem BioAssay (NCATS).
